In PubChem BioAssay (NCI):
Compounds without any hit were thinned out: in the full panel of roughly 79,000, 15% have a hit. Unmarked numbers belong to inactive results. Active and inactive are the calls of the source. Rule as the data show it: active = growth inhibition above about 70%; inactive = the rest.

Assay: NCI Yeast Anticancer Drug Screen. Data for the mlh1 rad18 strain (AID 175)
Details: S. cerevisiae mlh1 rad18 strain growth inhibition; at 5.0 µM (retest, dose inferred, filed as 0.5); active compounds read high
Method in brief: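 Compound-treated yeast growth, normalised to vehicle controls. Strain bears defined DNA repair mutations.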
Compound `COC(=O)C1C(c2ccccc2)=N[C@@H](c2ccccc2)[C@H]1C(=O)OC` (stereo not given in full) has a growth inhibition of 1%.
Compound `CCCCCCCCCC(C)CC(=O)NCCCN(C)CCCCN(C)C` (stereo not given) (tested in a mixture with another compound) has a growth inhibition of 34%.
`Cc1ccc(N=C2SC(=S)N(CCC[N+](C)(C)C)C2=Nc2ccc(C)cc2)cc1` showed a growth inhibition of 3%.
For `N#CSc1ccc(O)c2ccccc12`, the growth inhibition was 29%.
For `CCCCCC1OC(CCCCC)OC(CCCCC)O1` (stereo not given), the growth inhibition was -8%.
With `ClC1(c2ccccc2)c2ccccc2-c2ccccc21` the growth inhibition was 0%.
Work on `CCN(CC)c1ccc(NC(CC(O)c2ccccc2)c2ccccc2)cc1` (stereo not given) yielded a growth inhibition of -5%.
With `CCCCCCC[n+]1ccc(C(=O)c2ccccc2)cc1` the growth inhibition was 99% (active).
For `O=c1[nH][nH]c(=O)c2c1nc(SCc1ccccc1)n2Cc1ccccc1`, the growth inhibition was -2%.
With `CCOC(=O)C(NNc1ccccc1)C(c1ccccc1)[P+](c1ccccc1)(c1ccccc1)c1ccccc1` (stereo not given) the growth inhibition was 95% (active).
In the case of `CC(C)/C=C1\CCC(CN2CCOCC2)C1=O` (stereo not given), the growth inhibition is reported as -5%.
`CCc1cc2nc3c(=O)[nH]c(=O)nc-3n(CCN(CCO)CCO)c2cc1CC` gave a growth inhibition of 2%.
Compound `c1ccc2c(c1)OCC(CN1CCN(CC3COc4ccccc4O3)CC1)O2` (stereo not given) has a growth inhibition of 47%.
Work on `CNC(C)C(=O)c1ccc2ccc3ccccc3c2c1` (stereo not given) yielded a growth inhibition of -6%.
`O=[N+]([O-])c1ccc(N=C(Cl)C(Cl)(c2ccccc2)c2ccccc2)cc1` gave a growth inhibition of 7%.
Work on `O=[N+]([O-])c1ccc2c(c1)Cc1cc(Cl)ccc1-2` yielded a growth inhibition of 6%.
`CCCCCCOC(=O)Nc1ccc(S(=O)(=O)N2CCCCC2)cc1` showed a growth inhibition of -1%.
For `CCCCCCCCCCCOc1cccc(N2C(N)=NC(N)=NC2(C)C)c1`, the growth inhibition was 99% (active).
Compound `O=Nc1c(NO)c2ccccc2c2ccccc12` has a growth inhibition of 20%.
`CCCCCCCCCCCCCCCCOS(=O)(=O)O` showed a growth inhibition of 42%.
`CCCCCCCCCCCCCCCCCC[N+](C)(C)Cc1ccc(C[N+](C)(C)CCCCCCCCCCCCCCCCCC)cc1` gave a growth inhibition of -3%.
Compound `NNc1ccc2ccccc2n1` has a growth inhibition of 19%.
With `Cc1cc(NC(=S)SCc2ccc(F)cc2)c([N+](=O)[O-])cc1C` the growth inhibition was 94% (active).
`COC(=O)/C(=C\c1cn(C(C)=O)c2ccccc12)P(=O)(OC)OC` gave a growth inhibition of 16%.
For `O=C(Nc1ccccc1)c1ccccc1O`, the growth inhibition was -4%.
With `CC(=O)c1c2c(cc3c1CC1(Cc4ccccc4C1=O)C3)CCC2` (stereo not given) the growth inhibition was -11%.
In the case of `CC(=O)c1c(-c2ccco2)c(C#N)c(=S)n(C2OC(CO)C(O)C(O)C2O)c1-c1ccccc1` (stereo not given), the growth inhibition is reported as -25%.
`CC1(C)OC2C(CO)OC(n3ncc(=S)[nH]c3=O)C2O1` (stereo not given) gave a growth inhibition of -1%.
For `C=C(C)C1CC/C(C)=C/CCC2(C)OC2CC/C(CO)=C\C1O` (stereo not given), the growth inhibition was 87% (active).
In the case of `CC(C)CCSc1ncnc2nc[nH]c12`, the growth inhibition is reported as -1%.
`COC(=O)C1(Cc2ccc3c(c2)CCC3)Cc2ccc3c(c2C1O)CCC3` (stereo not given) showed a growth inhibition of 4%.
Work on `Nc1ccc(C(=O)NN2C(=O)C(Cl)C2c2cc(Br)cc(Br)c2O)cc1` (stereo not given) yielded a growth inhibition of 5%.
For `COc1ccc(SC2=C(N(C)C(C)=O)C(=O)c3ccccc3C2=O)cc1`, the growth inhibition was 98% (active).
`O=[N+]([O-])c1ccc(N/N=C/CCCCCCCCCCBr)c([N+](=O)[O-])c1` showed a growth inhibition of -1%.
`O=C(c1ccccc1)c1cccc2ccccc12` showed a growth inhibition of -1%.
In the case of `O=S1(=O)CCc2ccccc2C(Br)C1Br` (stereo not given), the growth inhibition is reported as 10%.
Compound `CC(/C=N/NS(=O)(=O)c1ccc(C)cc1)=C(c1ccccc1)c1ccccc1` has a growth inhibition of 62%.
Compound `Cc1cc(CC(O)(C(F)(F)F)C(F)(F)F)cc(CC(O)(C(F)(F)F)C(F)(F)F)n1` has a growth inhibition of 6%.
`O=S(=O)(c1cc(Cl)c(Cl)cc1Cl)N(CCCCCN(S(=O)(=O)c1cc(Cl)c(Cl)cc1Cl)S(=O)(=O)c1cc(Cl)c(Cl)cc1Cl)S(=O)(=O)c1cc(Cl)c(Cl)cc1Cl` showed a growth inhibition of -29%.
With `O=c1cc(-c2ccccc2)oc2ccc(-c3ccc4oc(-c5ccccc5)cc(=O)c4c3)cc12` the growth inhibition was 13%.
